This passage reports reporter increase results from PubChem BioAssay AID602393 (Broad Institute, 2012).

In all, about 350,000 compounds went through this assay and about 7,000 (2%) were called active. For the sample, actives were picked, then their nearest neighbours and some compounds at random. Unmarked numbers belong to inactive results. No stated cut-off is given here; in the data, active means activation above about 40%; inconclusive means no clear call, values can overlap the other calls; inactive means below that.

This test in a line: raisers of Bmi1 knock-in reporter signal – mouse ES cells, Bmi1 luciferase knock-in, single point, esBAF inhibitor project, primary screen (AID 602393).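 Further: 0% = median of the plate's neutral control wells and 100% = double that signal; a rise in the Bmi1 reporter signal indicates esBAF inhibition.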 The note with it: 24 h, at 12.5 µM, active compounds read high, 100% = twice the neutral-well signal.
Consider `COC(=O)N(C)C[C@H]1OCc2ccccc2-c2ccccc2C(=O)N([C@@H](C)CO)C[C@H]1C`, for which the reporter increase was 5.99%.
The value for `CCOC(=O)C1(Cc2cccc(OC)c2)CCN(C(C)CC(C)(C)O)CC1` (configuration not stated) was -4.88%.
For `CC(C)c1nc2cc(C(=O)NC(C)c3cnn(C)c3)ccc2o1` (configuration not stated), the reporter increase is 3.1%.
In the case of `COc1ccc(/C=C2/CCCc3ccccc3C2=O)cc1`, the reporter increase is 23.6%.
`CC(C)C(C)NC(=O)COc1ncnc2ccccc12` (configuration not stated): the reporter increase is -6.72%.
The value for `CCc1nc(N2CCN(C(C)=O)CC2)c2c3c(sc2n1)CCCC3` was -4.58%.
The value for `COc1ccc(C(C)(O)c2nc(-c3ccc(C)c(C)c3)cs2)cc1` (configuration not stated) was -1.35%; that for `O=C(C[C@H]1C=C[C@H](NC(=O)Cc2ccccn2)[C@@H](CO)O1)NCCc1ccccc1` was -5.91%.
The value for `CCOC(=O)c1ccc(NC(=O)CNC(=O)c2ccco2)cc1` was -2.33%; that for `CC(C)NC(=O)N(C)C[C@H]1Oc2ncc(C#CC3(O)CCCC3)cc2C(=O)N([C@H](C)CO)C[C@@H]1C` was 0.475%.
On to `O=C(NCCc1c[nH]c2ccccc12)c1cccc(Br)c1`, for which the reporter increase was 11.6%.
The value for `COc1cccc(-c2cnc3c(c2)C(=O)N([C@@H](C)CO)C[C@@H](C)[C@H](CN(C)C(=O)CN(C)C)O3)c1` was 4.59%.
In the case of `O=C(NCc1ccccc1)c1cccc(NC(=O)C2CCCCC2)c1` it was -4.78%; in that of `CCC(=O)Nc1ccc(C(=O)Nc2cccc(OC)c2)cc1`, 49.8% (active); in that of `COc1cccc(S(=O)(=O)N[C@H]2C=C[C@H](CC(=O)NC3Cc4ccccc4C3)O[C@H]2CO)c1`, -3.77%.
In the case of `CCOC(=O)c1cc(-c2sc(NC(=O)c3ccccc3)nc2C)n(-c2ccc(Br)cc2)n1` it was 50.4% (active); in that of `O=C(NCCNc1ccc([N+](=O)[O-])cc1Cl)c1ccccc1F`, 7.96%.
With `C=CCn1c(SCc2ccccc2)nc2c1c(=O)[nH]c(=O)n2C`, the reporter increase is 8.86%.
The value for `Cc1ccc(NC(=O)CCCNC(=O)c2ccc(Cl)cc2)cc1S(=O)(=O)N1CCCCC1` was -3.1%.
For the compound `COc1ccc(C(O)c2nc(-c3ccc4c(c3)OCO4)cs2)cc1` (configuration not stated), the reporter increase was 11.6%.
The value for `CN(C)C(=O)c1cccc(-c2ccc3n(c2=O)C[C@H]2N[C@@H]3[C@@H](C(=O)NC3CCC3)[C@@H]2CO)c1` was -3.26%; that for `O=C(NC(=S)Nc1ncccn1)c1ccccc1Br` was 44.5% (active); that for `COc1cccc(C(O)c2nc(-c3ccc(C)c(C)c3)cs2)c1` (configuration not stated) was 3.8%.
In the case of `COCCNC(=O)COc1ccccc1C` it was 0.533%.
On to `C[C@H](CO)N1C[C@H](C)[C@@H](CN(C)C(=O)Nc2ccccc2)Oc2ncc(C3=CCCC3)cc2C1=O`, for which the reporter increase is 1.19%.
The value for `O=C(Nc1ccncc1)c1cc2ccccc2o1` was 75.6% (active); that for `COc1cccc(S(=O)(=O)N[C@@H]2CC[C@H](CCNC(=O)Cc3ccncc3)O[C@@H]2CO)c1` was 3.37%.
Regarding `COc1ccccc1C(=O)Nc1ccc2c(c1)C(=O)N(C)C[C@@H](OC)[C@@H](C)CN(CC1CC1)[C@@H](C)CO2`, the reporter increase is 2.64%.
Take `C[C@H](CO)N1C[C@H](C)[C@H](CN(C)S(=O)(=O)c2ccccc2)Oc2cc(Br)ccc2S1(=O)=O`: the reporter increase is 3.8%.
With `CC(C)Cc1ccc(-c2cc3nc(NCc4cccc(Cl)c4)ccn3n2)cc1`, the reporter increase is 79.4% (active).
The value for `COc1cccc(C(=O)Nc2ccc3nc4n(c(=O)c3c2)CCCCC4)c1` was 38.2%.
The value for `O=C1C(Cc2ccc(O)cc2)NC(=S)N1Cc1ccccc1` (configuration not stated) was -6.04%; that for `Cc1noc(C)c1S(=O)(=O)N(C)C[C@@H]1Oc2ccc(NC(=O)Cn3cnnn3)cc2CC(=O)N([C@@H](C)CO)C[C@H]1C` was -6.08%.
In the case of `Cc1cc(-n2nc(C)cc2C)n2ncc(-c3ccccc3)c2n1` it was 28.6%.
For the compound `C[C@H]1CCCCO[C@H](CN(C)C(=O)Nc2ccccc2)[C@@H](C)CN([C@@H](C)CO)C(=O)c2cc(NC(=O)CCC(F)(F)F)ccc2O1`, the reporter increase was -7.05%.
With `O=C(NCCCN1CCCCCC1)c1ccc(N2CCCC2=O)cc1`, the reporter increase is -4.86%.
In the case of `CCCCOC(=O)c1[nH]c(C)c(C(=O)OC)c1C` it was 78.5% (active); in that of `CC(NC(=O)COc1cccnc1[N+](=O)[O-])c1ccc(Cl)cc1Cl` (configuration not stated), 0.51%; in that of `COc1ccc(S(=O)(=O)Nc2ccc3c(c2)CC(=O)N([C@H](C)CO)C[C@H](C)[C@@H](CN(C)C)O3)cc1`, -3.65%.
For the compound `COc1ccc(S(=O)(=O)N(C)C[C@@H]2OCCCC[C@H](C)Oc3ccc(NC(=O)Nc4ccccc4)cc3C(=O)N([C@H](C)CO)C[C@H]2C)cc1`, the reporter increase is 6.53%.
In the case of `O=c1c2c(nc3n1CCCCC3)sc1c(O)cccc12` it was -22.9%.
The value for `CN1CCN(CCNC(=O)Nc2ccccc2[N+](=O)[O-])CC1` was -5.22%; that for `O=C(Nc1cccnc1Cl)c1cc(-c2ccccc2O)on1` was 65% (active).
In the case of `O=C(Nc1ccccc1)N1CCC(C(=O)N2CCN(Cc3ccccc3)CC2)CC1` it was 12%; in that of `Cc1ccc(S(=O)(=O)N[C@@H]2CC[C@H](CCNC(=O)C3CCOCC3)O[C@@H]2CO)cc1`, 3.97%.
For `CCCOC(=O)C1=C(C)NC2=C(C(=O)C(C(=O)OC)C(C)C2)C1c1ccc(N(C)C)cc1` (configuration not stated), the reporter increase is 8.57%.
On to `C[C@H](CO)N1C[C@H](C)[C@@H](CN(C)Cc2ccncc2)OCCCC[C@H](C)Oc2ccc(NS(=O)(=O)c3ccc(Cl)cc3)cc2C1=O`, for which the reporter increase is 0.433%.
Take `O=C(COc1cccnc1[N+](=O)[O-])Nc1ccc(Cl)cc1F`: the reporter increase is 43.4% (active).
Turning to `COc1ccccc1C#Cc1ccc2c(c1)O[C@@H](CN(C)Cc1cncnc1)[C@H](C)CN([C@@H](C)CO)S2(=O)=O`, the reporter increase was 8.66%.
The value for `CCC(=O)N1C[C@@H](C)[C@@H](OC)CN(C)C(=O)c2ccc(NC(=O)Nc3ccccc3)cc2OC[C@H]1C` was 0.261%; that for `COCC1CCN(C(=O)CCc2nnc(C3(c4ccc(Cl)cc4)CCC3)o2)C1` (configuration not stated) was 52% (active).
In the case of `C[C@@H]1CN([C@H](C)CO)S(=O)(=O)c2ccc(-c3cccc(F)c3)cc2O[C@H]1CN(C)S(=O)(=O)c1ccc(F)cc1` it was 10%; in that of `COCOc1cc(O)c(C(=O)/C=C/c2ccc(OCOC)c(OCOC)c2)c(OCOC)c1`, 15.9%; in that of `O=C(Cc1ccccc1)N/N=C/c1ccc(Cl)cc1Cl`, 3%.
In the case of `CO[C@H]1CN(C)C(=O)c2cc(NC(C)=O)ccc2OC[C@H](C)N(C(=O)C2CC2)C[C@H]1C`, the reporter increase was -2.16%.
`CCOC(=O)c1cn(CC(=O)Nc2ccc(C(C)C)cc2)nn1`: the reporter increase was -4.55%.
As to `COc1ccc(CN2C(=O)C(C)S/C2=N/N=C/c2ccco2)cc1` (configuration not stated), the reporter increase is 70.2% (active).
As to `CCC(=O)N1C[C@H]2[C@@H](c3ccccc31)[C@H](CO)N2Cc1ccccc1F`, the reporter increase was -1.5%.
Turning to `COc1cc(NC(=O)CN(C)S(=O)(=O)c2ccc3nc(C)sc3c2)cc(OC)c1`, the reporter increase was -1.66%.
The value for `O=C(C[C@H]1CC[C@H](NC(=O)Nc2ccccc2F)[C@@H](CO)O1)NCc1ccccc1` was 0.158%.
The value for `O=C(NNC(=O)c1csc(-c2cccnc2)n1)Nc1ccc(Cl)cc1` was 0.726%; that for `O=C(O)C1CCN(C(=O)OCc2ccccc2)CC1` was 59.3% (active); that for `COc1ccccc1C(=O)NCCC(=O)NC1=NCCS1` was 4.18%.
The value for `Oc1ccccc1-c1cc(-c2ccc(Cl)cc2)n[nH]1` was 21.6%; that for `Cc1noc(C)c1S(=O)(=O)Nc1ccc2c(c1)C(=O)N([C@H](C)CO)C[C@@H](C)[C@@H](CN(C)C(=O)C1CCCCC1)OCCCC[C@@H](C)O2` was 5.24%.
Turning to `CC(C)NC(=O)Nc1ccc2c(c1)C(=O)N(C)[C@@H]1CC[C@H](CC(=O)NCC3CCCCC3)O[C@@H]1CO2`, the reporter increase was 7.05%.
In the case of `Cn1c(Nc2cccc(Cl)c2)nc2ccccc21` it was 53.4% (active); in that of `CCOC(=O)N1CCC(NC(=O)CCc2ccccc2)CC1`, -4.64%; in that of `CO[C@H]1CN(C)C(=O)c2cc(NC(=O)C3CC3)ccc2OC[C@H](C)N(CC2CCCC2)C[C@@H]1C`, -2.34%.
For `Cc1noc(C)c1NC(=O)Nc1ccc2c(c1)C(=O)N([C@@H](C)CO)C[C@@H](C)[C@H](CN(C)C(=O)Nc1ccc(C(F)(F)F)cc1)OCCCC[C@@H](C)O2`, the reporter increase was 11%.
In the case of `COc1ccc(/C=N/Nc2nc3ccccc3c(=O)[nH]2)cc1` it was 45.1% (active); in that of `COc1ccc(NC(=O)CCNC(=O)Cn2ccc3ccccc3c2=O)c(OC)c1`, -7.83%.
